# Experimental data taken from paper PMC3218832.
# Key:
# Assay in all cases: protein binding microarray; high values mean tight binding
# Conditions in all cases: dsDNA, one strand shown
# RELARELA (p65 homodimer) = RELARELA (p65 homodimer) (Homo sapiens, UniProt Q04206 1-307)
# p50p50 homodimer = p50p50 homodimer (Homo sapiens, UniProt P19838 7-356)
# p52p52 homodimer = target: T1, p52p52 homodimer (Homo sapiens, UniProt Q00653 4-332)
# T1 sequence: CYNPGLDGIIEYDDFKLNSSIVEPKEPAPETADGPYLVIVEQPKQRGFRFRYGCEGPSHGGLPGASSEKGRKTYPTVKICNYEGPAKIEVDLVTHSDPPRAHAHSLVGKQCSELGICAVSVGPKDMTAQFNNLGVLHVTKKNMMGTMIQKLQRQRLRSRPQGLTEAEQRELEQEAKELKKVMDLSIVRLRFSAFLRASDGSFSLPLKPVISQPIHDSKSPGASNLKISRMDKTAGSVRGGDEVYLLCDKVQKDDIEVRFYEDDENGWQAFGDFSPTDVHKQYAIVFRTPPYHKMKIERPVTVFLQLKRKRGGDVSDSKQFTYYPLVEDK
# [1] = target: RELA (p65) subunit of heterodimer;p50 subunit (Homo sapiens;Homo sapiens, UniProt Q04206;P19838 1-307;7-356)
# [2] = target: RELA (p65) subunit of heterodimer;p52 subunit (Homo sapiens;Homo sapiens, UniProt Q04206;Q00653 1-307;4-332)
# RELB subunit;p50 subunit = RELB subunit;p50 subunit (Homo sapiens;Homo sapiens, UniProt Q01201;P19838 120-401;7-356)
# RELB subunit;p52 subunit = target: T2, RELB subunit;p52 subunit (Homo sapiens;Homo sapiens, UniProt Q01201;Q00653 120-401;4-332)
# T2 sequence 1: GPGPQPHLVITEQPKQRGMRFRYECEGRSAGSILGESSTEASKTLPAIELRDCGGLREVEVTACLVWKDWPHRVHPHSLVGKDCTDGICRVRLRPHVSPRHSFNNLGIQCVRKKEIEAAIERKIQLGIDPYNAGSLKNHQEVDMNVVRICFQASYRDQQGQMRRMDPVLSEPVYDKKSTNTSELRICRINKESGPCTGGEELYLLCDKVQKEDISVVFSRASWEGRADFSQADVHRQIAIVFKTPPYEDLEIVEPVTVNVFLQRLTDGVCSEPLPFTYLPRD
# T2 sequence 2: T1 sequence
# [3] = target: C-Rel subunit;p50 subunit (Homo sapiens;Homo sapiens, UniProt Q04864;P19838 1-285;7-356)
# [4] = target: T3, C-Rel subunit;p52 subunit (Homo sapiens;Homo sapiens, UniProt Q04864;Q00653 1-285;4-332)
# T3 sequence 1: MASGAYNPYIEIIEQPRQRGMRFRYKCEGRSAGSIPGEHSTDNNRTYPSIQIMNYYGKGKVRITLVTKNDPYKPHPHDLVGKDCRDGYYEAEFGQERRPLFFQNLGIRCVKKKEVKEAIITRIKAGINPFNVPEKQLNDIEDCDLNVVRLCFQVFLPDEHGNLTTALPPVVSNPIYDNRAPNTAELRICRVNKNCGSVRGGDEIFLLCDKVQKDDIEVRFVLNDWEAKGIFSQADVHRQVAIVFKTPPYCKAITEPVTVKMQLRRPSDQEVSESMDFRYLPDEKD
# T3 sequence 2: T1 sequence
# RELA (p65) subunit of heterodimer;p50 subunit, sequence (Q04206 1-307, chain 1 of 2): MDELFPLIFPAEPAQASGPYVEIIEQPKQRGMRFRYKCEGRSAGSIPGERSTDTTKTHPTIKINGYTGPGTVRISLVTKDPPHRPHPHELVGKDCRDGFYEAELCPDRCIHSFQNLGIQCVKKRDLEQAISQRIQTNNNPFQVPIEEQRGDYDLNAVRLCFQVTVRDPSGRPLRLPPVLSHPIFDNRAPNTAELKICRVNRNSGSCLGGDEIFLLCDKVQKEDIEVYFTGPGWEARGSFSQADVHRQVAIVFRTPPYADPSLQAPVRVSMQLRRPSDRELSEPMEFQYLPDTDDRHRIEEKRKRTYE
# RELA (p65) subunit of heterodimer;p50 subunit, sequence (P19838 7-356, chain 2 of 2): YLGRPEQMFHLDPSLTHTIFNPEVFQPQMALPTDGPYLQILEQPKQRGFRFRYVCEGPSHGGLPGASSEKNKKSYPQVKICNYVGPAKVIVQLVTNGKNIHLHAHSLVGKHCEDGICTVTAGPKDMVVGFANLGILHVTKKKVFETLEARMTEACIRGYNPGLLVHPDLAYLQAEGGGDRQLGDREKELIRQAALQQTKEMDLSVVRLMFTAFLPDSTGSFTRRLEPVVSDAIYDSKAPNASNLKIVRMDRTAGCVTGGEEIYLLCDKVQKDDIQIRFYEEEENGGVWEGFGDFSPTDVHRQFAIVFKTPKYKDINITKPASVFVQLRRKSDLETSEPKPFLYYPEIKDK
# RELARELA (p65 homodimer), sequence (Q04206 1-307): as the sequence (Q04206 1-307, chain 1 of 2) above
# p50p50 homodimer, sequence (P19838 7-356): as the sequence (P19838 7-356, chain 2 of 2) above
Sequence,binding signal (RELARELA (p65 homodimer)),binding signal (p50p50 homodimer),binding signal (p52p52 homodimer),binding signal [1],binding signal [2],binding signal (RELB subunit;p50 subunit),binding signal (RELB subunit;p52 subunit),binding signal [3],binding signal [4]
CGGGGGGTCCC,0.448 z-score,0.975 z-score,2.05 z-score,1.38 z-score,1.59 z-score,1.28 z-score,1.67 z-score,1.04 z-score,1.59 z-score
AGAGATTTCCT,0.344 z-score,-0.498 z-score,-0.5 z-score,-0.403 z-score,-0.389 z-score,-0.762 z-score,-0.49 z-score,-0.209 z-score,-0.443 z-score
GGAGTGGCCCT,-0.154 z-score,-1.1 z-score,-0.562 z-score,-0.155 z-score,-0.329 z-score,-0.631 z-score,-0.334 z-score,-0.305 z-score,-0.0519 z-score
AGAGTCATCCT,-0.641 z-score,-2.61 z-score,-0.647 z-score,-1.23 z-score,-0.868 z-score,-1.06 z-score,-0.873 z-score,-1.63 z-score,-1.09 z-score
CGAGGCACCCT,-1.09 z-score,-1.16 z-score,-0.572 z-score,-1.04 z-score,-0.854 z-score,-0.726 z-score,-0.72 z-score,-0.919 z-score,-1.01 z-score
CAGTAGACCCC,-0.444 z-score,-0.398 z-score,-0.423 z-score,-0.397 z-score,-0.485 z-score,-0.472 z-score,-0.384 z-score,-0.501 z-score,-0.439 z-score
GAATTGTTCCT,0.0616 z-score,-1.38 z-score,-0.497 z-score,-0.672 z-score,-0.721 z-score,-1.09 z-score,-0.587 z-score,-0.937 z-score,-0.574 z-score
GGGTGGGCCCT,0.392 z-score,-0.139 z-score,-0.133 z-score,-0.0704 z-score,-0.184 z-score,-0.392 z-score,-0.318 z-score,-0.304 z-score,0.357 z-score
GAATAAGTCCC,0.563 z-score,1.13 z-score,0.974 z-score,1.43 z-score,0.993 z-score,1.38 z-score,1.13 z-score,1.03 z-score,0.676 z-score
GAGGTAGTCCC,0.343 z-score,0.907 z-score,0.506 z-score,0.436 z-score,0.326 z-score,0.57 z-score,0.233 z-score,0.447 z-score,0.318 z-score
AGGTGGTCCCT,-0.0291 z-score,0.913 z-score,0.63 z-score,0.18 z-score,0.558 z-score,0.666 z-score,0.659 z-score,0.227 z-score,0.391 z-score
CGAAGCGCCCC,-0.596 z-score,-0.188 z-score,-0.173 z-score,-0.171 z-score,-0.0511 z-score,0.0336 z-score,0.263 z-score,-0.144 z-score,0.0513 z-score
CGAAAGGCCCT,-0.835 z-score,-0.751 z-score,-0.447 z-score,-0.366 z-score,-0.217 z-score,-0.417 z-score,-0.6 z-score,-0.822 z-score,-0.62 z-score
AAGATCGTCCC,0.328 z-score,0.168 z-score,0.307 z-score,-0.197 z-score,-0.135 z-score,0.309 z-score,0.078 z-score,0.266 z-score,-0.166 z-score
CGGGGGTCCCT,0.00646 z-score,1.14 z-score,0.985 z-score,0.963 z-score,1.07 z-score,1.06 z-score,1.23 z-score,0.761 z-score,0.926 z-score
